CHO-K1 Ca antag: M1 antagonist counterscreen hit in parental CHO-K1 cells | hit rate 0.6% among 360,000 | AID 602250 | inhibition, % at 3 µM | ATP-induced calcium, Fluo-8 fluorescence;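 active = inhibition above a per-plate cutoff, the plate's mean sample inhibition plus 3 SD, cut at about 24% in these data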;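 also: 0% = DMSO plus EC80 ATP and 100% = DMSO alone without ATP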
M1 ag: human M1 muscarinic receptor agonism; P11229; CHO-K1 hM1, Fluo-8 calcium fluorescence, agonist mode; 0% DMSO, 100% acetylcholine EC100; activation, % at 3 µM; hit rate 0.33% among 360,000; AID 588814;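 active = activation above the run's mean compound activation plus 3 SD, cut at about 16% in these data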;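 also: peak over basal fluorescence ratio within a 140 s kinetic read after compound addition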
Target sequence (P11229 whole entry, looked up): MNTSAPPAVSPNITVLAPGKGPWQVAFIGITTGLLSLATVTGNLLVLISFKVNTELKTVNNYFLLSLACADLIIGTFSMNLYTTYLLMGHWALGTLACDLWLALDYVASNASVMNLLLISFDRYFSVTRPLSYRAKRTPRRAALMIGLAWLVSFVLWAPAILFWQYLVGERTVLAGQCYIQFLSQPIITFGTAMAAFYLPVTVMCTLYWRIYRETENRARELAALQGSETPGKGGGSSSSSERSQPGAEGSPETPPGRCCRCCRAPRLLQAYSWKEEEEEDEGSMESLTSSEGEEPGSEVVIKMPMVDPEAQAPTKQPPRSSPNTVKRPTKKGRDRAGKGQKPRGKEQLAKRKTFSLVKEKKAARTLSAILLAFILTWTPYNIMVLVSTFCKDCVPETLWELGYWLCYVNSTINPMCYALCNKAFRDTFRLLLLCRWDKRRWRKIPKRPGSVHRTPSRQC
M1 ag parental: M1 agonist counterscreen hit in parental CHO-K1 cells; Fluo-8 calcium fluorescence; scaled to maximal ATP response, vehicle zero; AID 602248; activation, % at 3 µM; hit rate 0.48% among 360,000; in the data active = activation above about 15%;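 also: untransfected CHO-K1 host cells lacking M1 receptor as counterscreen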
CHO-K1 Ca PAM: counter-screen for M1 PAMs: effect in parental CHO-K1 cells. ATP EC20, Fluo-8 calcium fluorescence; 0% at ATP EC20, 100% at ATP max. activation, % at 3 µM. hit rate 0.02% among 360,000;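 active = activation above the run cutoff, the mean activation of all test compounds plus 3 SD, cut at about 40% in these data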;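 also: peak over basal fluorescence ratio in a 140 s read after ATP addition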
M1 antag: antagonists of human M1 muscarinic receptor | inhibition, % at 3 µM | hit rate 1.3% among 360,000 | CHO-K1 hM1, Fluo-8 calcium fluorescence, ACh EC80 antagonist | P11229;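 active = percent inhibition above its own plate's cutoff, namely the mean of that plate's compound wells plus 3 SD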;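 also: peak over basal fluorescence ratio during 140 s after agonist addition; 0% = ACh EC80 plus DMSO and 100% = DMSO alone without agonist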
CHRM1 PAM: human CHRM1 positive allosteric modulation. P11229. CHO-K1 hM1, Fluo-8 calcium fluorescence, ACh EC20; 0% = ACh EC20, 100% = maximal ACh. activation, % at 3 µM. hit rate 0.088% among 360,000. AID 588819; in the data active = activation above about 19%, passing the limit was not always enough
Active calls of the source: *. Hits are enriched below; roughly 2.3% of the tested compounds scored in any of these assays.

SMILES	CHO-K1 Ca antag	M1 ag	M1 ag parental	CHO-K1 Ca PAM	M1 antag	CHRM1 PAM
O=C(Nc1ccc(N2CCN(C(=O)c3ccccc3)CC2)c(Cl)c1)c1ccc(Br)o1	-15	-2	7	-9	8	-5
Cc1ccc(-c2nnn(CC(=O)N(CCCO)C(C(=O)NC3CCCC3)c3ccc(F)cc3)n2)o1 (stereo not given)	-14	-3	0	5	-8	10
CNc1cccc(-c2c(OC)cccc2OC)n1	-9	-9	2	20	-3	-2
COCCNC(=O)CN1C(=O)/C(=C/c2ccccc2)Oc2ccc(C(C)(C)C)cc21	-8	-2	0	-8	-14	11
CCC(=O)Nc1cccc(NC(=S)NC(=O)Cc2ccccc2)c1	5	0	1	-6	20	-11
CC(NC(=O)Nc1ccc([N+](=O)[O-])cc1)C(c1ccccc1)N1CCOCC1 (stereo not given)	-2	26*	49*	4	2	-1
COc1ccc(S(=O)(=O)N2CCOCC2)cc1NC(=O)CO/N=C/c1ccccc1OC(F)F	1	-8	15*	21	-11	13
Cc1cc(-n2cccn2)ccc1CN1CCN(C2CCCC2)C(CCO)C1 (stereo not given)	6	-4	0	-13	100*	-20
C=CCN(C)CC/C=C1\c2ccccc2CSc2ccccc21	-2	-6	1	13	91*	-20
CCOC(=O)N1CCN(C(=O)CCS(=O)(=O)c2ccc(Br)s2)CC1	27*	5	0	-10	-11	16
Cc1ccc(Cl)cc1NC(=O)c1ccc(CSc2nnnn2C)cc1	26*	-4	1	-5	11	-1
Cc1ccn2c(-c3csc(NCc4ccccc4)n3)c(C)nc2c1	25*	-2	5	-6	15	-6
CCC1=Nc2cc(C(=O)O)ccc2Sc2ccc(Cl)cc21	5	-3	0	9	12	1
O=C(COC(=O)C1CC2C=CC1C2)Nc1cccc(S(=O)(=O)N2CCCCCC2)c1 (stereo not given)	19	-2	16*	-5	17	-12
COc1ccc(C(=O)N/N=C/c2ccc3cccc(OCc4ccccc4)c3n2)cc1	4	1	4	25	31*	-8
CCSc1nc2sc3c(c2c(=O)n1-c1ccccc1)CCN(C)C3	-1	-8	1	6	22	-17
FC(F)Sc1ccc(NC(=S)NC2CCCCC2)cc1	8	-1	12	4	18	-10
CCC(C#CCN1CCCCC1)(CC)OCCC#N	-15	-6	0	15	63*	-22
O=C1CCCN1c1ccc(S(=O)(=O)NCCOc2ccccc2)cc1	18	3	3	-8	7	-3
Cc1cc(C)c(C(=O)c2ccc(C(=O)N3CCCCC3)cc2)c(C)c1	-2	36*	28*	14	-4	1
O=C(/C=C/c1ccc(Cl)c(Cl)c1)NCCCn1ccnc1	-16	-7	0	14	-11	5
Cn1c2ccccc2c2cc(C(=O)N3CCN(CCO)CC3)sc21	24*	-5	0	-6	0	4
CCc1ccccc1NC(=O)CCS(=O)(=O)c1ccc2c(c1)CCCN2C(C)=O	-6	-4	1	-3	-7	4
CC(C)N1CCC1(C)C(=O)Nc1cc(-c2ccccc2)nn1C (stereo not given)	-7	-1	0	20	-21	16
COCCCn1c(SCC(=O)N2CCOCC2)nc2cc(Cl)ccc2c1=O	-7	-3	1	3	-7	11
SMILES	CHO-K1 Ca antag	M1 ag	M1 ag parental	CHO-K1 Ca PAM	M1 antag	CHRM1 PAM
CCN(CC)CC#CCC1(O)c2ccccc2-c2ccccc21	-13	-10	1	6	26*	-24
CC(C)NC(=O)Nc1ccc2c(c1)C(=O)N([C@H](C)CO)C[C@H](C)[C@@H](CN(C)C(=O)Nc1ccc3c(c1)OCO3)O2	-15	-4	0	16	-15	7
Cc1ccc(C(=O)OCc2nc3ccccc3s2)o1	3	-2	16*	5	-1	5
O=C(NCC(c1ccco1)N1CCCCC1)c1ccc(S(=O)(=O)Nc2ccccc2)cc1 (stereo not given)	-10	-4	5	4	32*	-25
COCCn1c(SCC(=O)N2CC(=O)Nc3ccccc32)nc2ccccc21	-5	-13	0	13	-9	6
CCN1CCN(c2ccc(S(=O)(=O)N3CCOCC3)cc2NC(=O)c2ccccc2SC)CC1	9	24*	0	-7	-10	0
Cn1c2ccccc2c(=O)c2ccc(C#CC3(O)CCCCC3)cc21	-3	-5	13	-1	39*	-23
CCOc1ccc(NS(=O)(=O)c2ccc(C(=O)NCc3ccccn3)cc2)cc1	1	28*	21*	-8	8	1
Cc1ccc(S(=O)(=O)N(C)C)cc1NC(=O)Cn1c(CN2CCOCC2)nc2ccccc2c1=O	-9	0	0	4	5	-2
COc1ccc(N(CC(=O)NCCc2ccc(Cl)cc2)S(=O)(=O)c2c(C)[nH]c(=O)[nH]c2=O)cc1	-4	-2	-1	14	-7	6
COc1ccc(C(N)c2csc(Nc3cc(Oc4ccccc4)ncn3)n2)cc1 (stereo not given)	-7	2	11	16	82*	-29
Cc1nc2ccc(NS(=O)(=O)c3ccc4c(c3)OCCO4)cc2s1	23	3	7	-1	31*	-6
O=C(NC1CC1)c1cccc2c1C(=O)c1ccc(N3CCC(Cc4ccccc4)CC3)cc1S2(=O)=O	2	21*	7	2	26	-11
CN(C)C1(CNC(=O)Nc2ccccc2)CCCCC1	-8	-8	1	13	-9	7
C=C(C)c1cccc(C(C)(C)NC(=O)N2CCN(c3ccc(OC)cc3)CC2)c1	-6	-6	1	5	-3	4
Cc1n[nH]c(C)c1N1C(=O)c2cccc3c(N4CCCCCC4)ccc(c23)C1=O	55*	93*	83*	-3	63*	-20
Cc1ccc(NS(=O)(=O)c2ccc(C(=O)NCc3ccccn3)cc2)cc1	-4	28*	19*	0	8	-2
NS(=O)(=O)c1ccc(N2CCN(C(=O)C3COc4ccccc4O3)CC2)nc1 (stereo not given)	13	2	0	-27	-9	6
C=CC[C@@H](CC(=O)N[C@H](CO)Cc1ccccc1)C(=O)NC[C@H](OC(=O)[C@@H](CC=C)Cc1ccc(F)cc1)c1ccccc1	-4	-4	4	2	34*	-19
CCN(CC)S(=O)(=O)c1ccc(N2CCN(c3ccccc3OC)CC2)c(N)c1	17	1	12	-21	34*	-18
CCN(CC)CCCN1C(=O)C2C(C(=O)Nc3ccc(C(C)C)cc3)C3C=CC2(O3)C1C(=O)NC1CCCCC1 (stereo not given)	-18	-8	0	23	-5	6
COc1ccc(NS(=O)(=O)c2cc3c(cc2C)N(C)CCO3)cc1	9	1	7	-5	32*	-14
